{"source": "PubChem BioAssay AID540332", "about": "(The Scripps Research Institute Molecular Screening Center, 2011)", "tested_on": "Rolipram", "experiment": "selectivity profile across receptors and CYP450s – biochemical, Ricerca HitProfilingScreen, CYP450, set 2, selectivity assay for S1P4 agonist project, profiling panel (AID 540332)", "conditions": "at 30 µM; active compounds read high", "note": "A number with no mark means an inactive call. How the calls were made is not given here."}
{"molecule": "COCCN=C1S/C(=C\\c2cc(C)n(-c3ccc(F)cc3F)c2C)C(=O)N1C", "values": [{"measurement": "inhibition", "value": 15, "unit": "%"}]}
